Results from PubChem BioAssay (Tox21).
“And” between values parts separate entries of the source, which are not always exact repeats. Equal values may be shown once. Results filed as inconclusive are left out. Some structures have more than one record in an assay (separate samples or runs), and their calls can disagree. The source made the active and inactive calls. Unless noted, the call rests on the fitted dose curve; in most records, active means well fitted curve in the direction sought with a large enough effect in the repeat runs; inconclusive means weak or mixed curves; inactive means no such curve, though single readings can be large; an effect the other way counts as inactive or inconclusive.

What was measured:
[1] = qHTS assay for small molecule agonists of the p53 signaling pathway (AID 651631; calls by dose curve; further: nearly all actives have a fitted effect of over 15% in size)
Method in brief: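 We treat p53RE-bla HCT-116 cells with compounds for 16 h at 37 °C, add LiveBLAzer B/G FRET substrate for 2 h at room temperature, and measure fluorescence intensity.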

[2] = qHTS assay for small molecules that induce genotoxicity in human embryonic kidney cells expressing luciferase-tagged ATAD5 (AID 651632); further: nearly all actives have a fitted effect of over 15% in size
Method in brief: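 HEK293T cells carrying luciferase-tagged ATAD5 were given compound or DMSO vehicle and incubated 16 hr at 37C, 5% CO2. Luciferase activity was read after 30 min at room temperature with Amplite; a rise signals genotoxic stress.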

[3] = qHTS assay for small molecule agonists of the p53 signaling pathway - cell viability (AID 651633; calls by dose curve; further: nearly all actives have a fitted effect of over 30% in size; further: potency means the concentration at half of the fitted maximal effect)
Method in brief: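 Viability counter-read: CellTiter-Glo luminescence (30 min, room temperature) in the same p53RE-bla plates. These plates had been exposed to compounds for 16 h at 37 C.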

[4] = qHTS assay for small molecules that induce genotoxicity in human embryonic kidney cells expressing luciferase-tagged ATAD5 - cell viability (AID 651634; calls by dose curve; further: nearly all actives have a fitted effect of over 25% in size)
Method in brief: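 HEK293T cells carrying luciferase-tagged ATAD5, 2,000 cells/well, exposed to compound for 15.5 hr at 37C. Viability read as live-cell protease activity by CellTiter-Fluor fluorescence after 30 min at 37C.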

[5] = qHTS assay to test for compound auto fluorescence at 590 nm (red) in HepG2 cells (AID 720674)
Method in brief: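 Red autofluorescence (Ex/Em 540/590 nm, Rose Bengal sodium equivalents) was measured in HepG2 cells, 2,000 per well in MEM plus 10% FBS, plated overnight at 37 C. Readings were taken 1 hr after adding 23 nL compound or DMSO, at 37 C and 5% CO2.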

[6] = qHTS assay to test for compound auto fluorescence at 535 nm (green) in HepG2 cells (AID 720675)
[7] = qHTS assay to test for compound auto fluorescence at 460 nm (blue) in HEK293 cells (AID 720678)
Method in brief: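 Auto fluorescence in the blue band was quantified as triamterene equivalency. HEK293 cells were seeded at 2,000/well, dosed after a 4-5 hr attachment, and kept overnight at 37C before the 405/460 nm reading.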

[8] = qHTS assay to test for compound auto fluorescence at 590 nm (red) in HEK293 cells (AID 720679)
Method in brief: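 Autofluorescence equivalency to Rose Bengal sodium, 540/590nm, in HEK293 cells exposed overnight to 23 nL compound per well.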

[9] = qHTS assay to test for compound auto fluorescence at 535 nm (green) in HEK293 cells (AID 720680)
[10] = qHTS assay to test for compound auto fluorescence at 460 nm (blue) in HEK293 cell free culture (AID 720681)
Method in brief: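 Blue fluorescence (Ex 405/Em 460 nm, triamterene-equivalent) was read immediately after pin transfer of compound or DMSO into medium (DMEM, 10% FBS) without cells.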

[11] = qHTS assay to test for compound auto fluorescence at 535 nm (green) in HEK293 cell free culture (AID 720682)
Method in brief: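 Green-channel intensity (Ex/Em 485/535 nm) was recorded from compound-treated wells containing only DMEM with 10% FBS. Fluorescein provided the equivalency standard.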

[12] = qHTS assay to test for compound auto fluorescence at 590 nm (red) in HepG2 cell free culture (AID 720684)
Method in brief: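 Steps: dispense MEM/10% FBS medium, no cells; pin compound or DMSO vehicle; read red channel, Ex/Em 540/590 nm. Output given as Rose Bengal sodium equivalents.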

[13] = qHTS assay to test for compound auto fluorescence at 460 nm (blue) in HepG2 cell free culture (AID 720685)
Method in brief: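 Compound (23 nL) or DMSO pinned into cell-free MEM with 10% FBS; blue fluorescence read at 405/460 nm excitation/emission, expressed as auto-fluorescence equivalency to triamterene.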

[14] = qHTS assay to test for compound auto fluorescence at 535 nm (green) in HepG2 cell free culture (AID 720686)
[15] = qHTS assay to test for compound auto fluorescence at 460 nm (blue) in HepG2 cells (AID 720687)
Method in brief: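 Blue-channel autofluorescence (Ex/Em 405/460 nm, triamterene-equivalent) was measured after 1 hr compound exposure at 37 C, 5% CO2. Cells were HepG2, plated overnight at 37 C in MEM plus 10% FBS.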

[16] = target: Glucocorticoid receptor (Homo sapiens) (UniProt P04150); assay: qHTS assay to identify small molecule agonists of the glucocorticoid receptor (GR) signaling pathway (AID 720691; active means well fitted activation curve with a large enough effect in the signal ratio in the repeat runs, not every such curve was filed as active; the % refers to the signal ratio)
Glucocorticoid receptor (Homo sapiens), sequence (P04150 whole entry, looked up): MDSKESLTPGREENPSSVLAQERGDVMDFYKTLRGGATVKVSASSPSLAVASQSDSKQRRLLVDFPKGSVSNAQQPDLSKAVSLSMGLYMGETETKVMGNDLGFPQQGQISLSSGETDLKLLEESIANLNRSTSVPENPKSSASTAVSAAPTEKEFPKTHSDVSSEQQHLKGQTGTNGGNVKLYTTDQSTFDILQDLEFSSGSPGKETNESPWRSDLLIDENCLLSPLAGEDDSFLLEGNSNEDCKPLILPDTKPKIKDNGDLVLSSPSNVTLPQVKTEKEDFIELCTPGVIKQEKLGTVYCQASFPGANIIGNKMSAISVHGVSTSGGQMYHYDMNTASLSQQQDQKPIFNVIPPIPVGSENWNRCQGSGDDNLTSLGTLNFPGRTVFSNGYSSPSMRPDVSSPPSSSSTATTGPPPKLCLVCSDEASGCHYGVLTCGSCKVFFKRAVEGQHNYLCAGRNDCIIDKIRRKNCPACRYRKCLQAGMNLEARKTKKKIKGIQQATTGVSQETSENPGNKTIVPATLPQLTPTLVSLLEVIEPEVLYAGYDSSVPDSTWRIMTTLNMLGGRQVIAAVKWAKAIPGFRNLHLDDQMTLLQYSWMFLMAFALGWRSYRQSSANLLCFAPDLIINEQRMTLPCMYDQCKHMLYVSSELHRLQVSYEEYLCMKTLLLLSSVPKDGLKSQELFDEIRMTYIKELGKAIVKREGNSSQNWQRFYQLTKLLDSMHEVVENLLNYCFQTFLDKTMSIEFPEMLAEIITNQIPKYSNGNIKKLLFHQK
Method in brief: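 GR-bla HeLa cells carrying a GRE-driven beta-lactamase reporter, exposed to compounds for 18 h at 37 C. Reporter activation read as fluorescence after 2 h with LiveBLAzer B/G FRET substrate at room temperature.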

[17] = target: Glucocorticoid receptor (Homo sapiens) (UniProt P04150); assay: qHTS assay to identify small molecule antagonists of the glucocorticoid receptor (GR) signaling pathway (AID 720692; active means well fitted inhibition curve with a large enough effect in the signal ratio in the repeat runs, not every such curve was filed as active; the % refers to the signal ratio)
Method in brief: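 GR-bla HeLa cells carrying a GRE-driven beta-lactamase reporter received compound after 4 h plating, then dexamethasone (5 nM final). After 18 h at 37C, the FRET substrate was loaded for 2 h at room temperature and fluorescence read.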

[18] = qHTS assay for small molecule disruptors of the mitochondrial membrane potential (AID 720635)
Method in brief: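 Mitochondrial membrane potential tracked with Mito-MPS dye, red aggregates (ex 540/em 590 nm) against green monomers (ex 490/em 535 nm). Compound treatment 1 hr at 37C, dye 30 min in HepG2.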

[19] = qHTS assay to test for compound auto fluorescence at 590 nm (red) in HEK293 cell free culture (AID 720683)
Method in brief: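 Red-channel autofluorescence of compounds in culture medium (DMEM, 10% FBS), no cells, measured at 540/590 nm. Rose Bengal sodium is the reference fluorophore for equivalence.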
On the % scale 0 is the no-effect control and ±100 the full control effect.

O=S(=O)(c1ccccc1)c1ccc(Cl)cc1
inactive: Potency [1] | Potency [2] | Potency [3] | Potency [4] | outcome [5] | outcome [6] | Potency [7] | outcome [8] | outcome [9] | Potency [10] | outcome [11] | outcome [12] | Potency [13] | outcome [14] | Potency [15] | Potency [16] | Potency [17]

C[Si](NC1CCCCC1)(NC1CCCCC1)NC1CCCCC1
inactive: Potency [1] | Potency [2] | Potency [3] | Potency [4] | Potency [18] | outcome [5] | outcome [6] | Potency [7] | outcome [8] | outcome [9] | Potency [10] | outcome [11] | Potency [13] | outcome [14] | Potency [15] | Potency [16] | Potency [17]

C=CC(C)(O)CCCC(C)CCCC(C)CCCC(C)C (stereo unspecified)
inactive: Potency [1] | Potency [2] | Potency [3] | Potency [4] | outcome [5] | outcome [6] | Potency [7] | outcome [8] | outcome [9] | Potency [10] | outcome [11] | outcome [19] | outcome [12] | Potency [13] | outcome [14] | Potency [15] | Potency [16] | Potency [17]

CCOC(=O)[C@@H](C)Oc1ccc(Oc2nc3ccc(Cl)cc3o2)cc1
inactive: Potency [1] | Potency [2] | Potency [3] | Potency [4] | Potency [18] | outcome [5] | outcome [6] | Potency [7] | outcome [9] | Potency [10] | outcome [11] | outcome [19] | Potency [13] | outcome [14] | Potency [15] | Potency [16]

CC(CCO)CCc1ccccc1 (stereo unspecified)
inactive: Potency [1] | Potency [2] | Potency [3] | Potency [4] | Potency [18] | outcome [5] | outcome [6] | Potency [7] | outcome [8] | outcome [9] | Potency [10] | outcome [11] | outcome [12] | Potency [13] | outcome [14] | Potency [15] | Potency [16] | Potency [17]

CNCCCC1c2ccccc2C=Cc2ccccc21
inactive: Potency [1] | Potency [2] | Potency [3] | Potency [4] | fluorescence, relative to Rose Bengal [5] -0.202% [at 18.6 µM] | fluorescence, % of fluorescein control [6] -0.0324% [at 18.6 µM] | fluorescence, % of triamterene [7] 0.0209% [at 18.6 µM] | fluorescence, % of fluorescent control [8] -0.279% [at 18.6 µM] | fluorescence, % of fluorescein [9] 0.0057% [at 18.6 µM] | fluorescence, % of fluorescent control [10] 0.01% [at 18.6 µM] | activity change [11] 0.0344% [at 18.6 µM] | fluorescence, % of Rose Bengal [12] 0.549% [at 18.6 µM] | fluorescence, % of fluorescent control [13] -0.0014% [at 18.6 µM] | fluorescence, % of fluorescent control [15] -0.121% [at 18.6 µM] | Potency [16] | Potency [17]

Cc1cc(O)c(C(C)C)cc1Cl
inactive and 54.5 µM (active): Potency [3]
inactive: Potency [1] | Potency [2] | Potency [4] | outcome [5] | outcome [6] | Potency [7] | outcome [8] | outcome [9] | Potency [10] | outcome [11] | outcome [19] | outcome [12] | Potency [13] | outcome [14] | Potency [16]

COCC(O)CO (stereo unspecified)
inactive: Potency [1] | Potency [2] | Potency [3] | Potency [4] | outcome [5] | outcome [6] | Potency [7] | outcome [8] | Potency [10] | outcome [11] | outcome [19] | Potency [13] | outcome [14] | Potency [15] | Potency [16] | Potency [17]

CC(C)CCCCCCOC(=O)CCCCC(=O)OCCCCCCC(C)C
inactive: Potency [1] | Potency [2] | Potency [3] | Potency [4] | outcome [5] | outcome [6] | Potency [7] | outcome [9] | Potency [10] | outcome [11] | outcome [19] | outcome [12] | Potency [13] | outcome [14] | Potency [15] | Potency [16] | Potency [17]
